A selection: hits, their analogues and other compounds. The true share with any hit is near 9.9%.
Tau fluor counter – counter-screen for tau fibril formation inhibitors; Potency, µM (titrated, usually from 57.7 µM), inactives show at the top dose activity change, negative = decrease; tau K18 P301L Alexa594 fluorescence, heparin fibrillization; 280,000 compounds, 0.93% hits; active means well fitted curve in the direction sought with a large enough effect; inconclusive means small, poorly fitted or top-dose-only effect, or another doubt; inactive means no such curve, though single readings can be large; an effect the other way counts as inactive or inconclusive; further: nearly all actives have a fitted effect of over 55% in size
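Human tau K18 P301L (15 uM unlabeled, 0.24 uM Alexa 594-labeled) in 100 mM sodium acetate pH 7 with 20 uM heparin, 6 hr at 37 C. ThT 30 uM added, 1 hr ambient; Alexa 594 FP and total fluorescence read at 555/632 nm.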
HPGD inh – blocks human HPGD enzyme activity. 150,000 compounds, 4.3% hits. purified HPGD, NADH fluorescence kinetic, PGE2 substrate. AID 894. P15428. Potency, µM, for the others: top-dose activity change, negative = inhibition, hits mostly inhibitors
Target sequence (P15428 whole entry, looked up): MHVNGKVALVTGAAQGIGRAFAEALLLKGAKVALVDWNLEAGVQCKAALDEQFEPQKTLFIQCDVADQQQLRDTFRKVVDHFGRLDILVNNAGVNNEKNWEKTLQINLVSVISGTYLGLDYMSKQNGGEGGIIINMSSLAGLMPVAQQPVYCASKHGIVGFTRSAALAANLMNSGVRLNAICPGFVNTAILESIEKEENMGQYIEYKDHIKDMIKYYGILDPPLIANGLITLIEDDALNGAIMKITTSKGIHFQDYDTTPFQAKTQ
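20 nM HPGD preincubated 15 min at room temperature with compound in 50 mM Tris-HCl pH 8, 0.01% Tween 20. Started with 1 mM NAD+ and 30 uM prostaglandin E2; NADH fluorescence (360/450 nm) read 5 times over 30-s intervals, last minus first.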
KDM4E inh – JMJD2E (human) inhibition. B2RXH2. JMJD2E catalytic domain, FDH-coupled NADH fluorescence (FDH is formaldehyde dehydrogenase). Potency, µM (highest dose often 57.1 µM), for the others: at the top dose activity change, negative = inhibition, hits mostly inhibitors. 230,000 compounds, 1.6% hits;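 further: 0% = wells with enzyme and -100% = buffer wells without enzyme; nearly all actives have a fitted effect of over 50% in size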
ALDH1A1 block – blocks purified human ALDH1A1 activity; P00352; Purified ALDH1A1, NADH fluorescence, propionaldehyde substrate; Potency, µM (top dose mostly 75.3 µM), for the others: top-dose activity, negative = inhibition, most hits filed as inhibitors; 220,000 compounds, 7.3% hits; AID 1030;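 further: plate controls were no enzyme wells and a reference inhibitor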
Tau fibril ThT – tau fibrillization inhibition (ThT binding); P10636; recombinant tau K18 P301L (four-repeat tau fragment), heparin-induced fibrillization, ThT fluorescence; Potency, µM (doses to about 57.4 µM), inactives show at the highest dose activity, negative = inhibition, usual class: inhibitors; 270,000 compounds, 2.1% hits; AID 1460; active means well fitted curve in the direction sought with a large enough effect; inconclusive means small, poorly fitted or top-dose-only effect, or another doubt; inactive means no such curve, though single readings can be large; an effect the other way counts as inactive or inconclusive; further: nearly all actives have a fitted effect of over 55% in size
Target sequence (P10636 561-689 P618L limits assumed): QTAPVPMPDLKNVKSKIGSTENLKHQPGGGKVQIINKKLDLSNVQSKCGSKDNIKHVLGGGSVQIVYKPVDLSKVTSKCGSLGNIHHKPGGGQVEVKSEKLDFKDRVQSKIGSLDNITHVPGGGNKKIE
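Aggregation was driven by heparin (20 uM final) acting on recombinant tau […] bearing P301L in 100 mM sodium acetate pH 7; fibrils were detected with Thioflavin T.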
Tau fibril FP – tau fibrillization inhibition (FP) | K18 P301L tau heparin fibrillization, Alexa594 FP, 6 h | Potency, µM (highest dose often 57.7 µM), without a hit: at the highest dose activity, negative = inhibition, most hits filed as inhibitors | 280,000 compounds, 0.39% hits | AID 1468 | P10636; active means well fitted curve in the direction sought with a large enough effect; inconclusive means small, poorly fitted or top-dose-only effect, or another doubt; inactive means no such curve, though single readings can be large; an effect the other way counts as inactive or inconclusive; further: nearly all actives have a fitted effect of over 55% in size
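Compound effects on tau fibrillization are measured by Alexa 594 fluorescence polarization (ex 555, em 632 nm). K18 P301L tau is used at 15 uM with 0.24 uM labeled tracer, and 20 uM heparin induces aggregation over 6 hr at 37 C.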
Active calls of the source: *; [ ] = dose if it differs, or a comment. Unless noted, the call rests on the fitted dose curve; in most records, active means well fitted inhibition curve with a large enough effect (not every such curve was filed as active); inconclusive means small, poorly fitted or top-dose-only effect, or another doubt; inactive means no such curve, though single readings can be large or run the other way. Unless noted, on the % scale 0 is the no-effect control and ±100 the full control effect; potency means the concentration at half of the fitted maximal effect.

`COc1cccc(N2CC(NC(=O)C3CC3)CC2=O)c1` (centres undefined) gave Tau fluor counter 4%, Tau fibril ThT -3% and Tau fibril FP 2%.
For COc1ccc(-n2nc3c(c2NC(=O)C(=O)NCc2ccccc2)CSC3)cc1 the results were Tau fluor counter -6%, Tau fibril ThT inconclusive and Tau fibril FP -9%.
For COc1ccc(C(=O)N2CCC3(CCCN(c4ncccn4)C3)CC2)cc1 the results were HPGD inh -15% and ALDH1A1 block -6%.
Screening Oc1cc(Cc2ccccc2)cnc1CN1CCCCC1 returned Tau fluor counter 1%, HPGD inh 25µM*, KDM4E inh 8%, ALDH1A1 block 25µM*, Tau fibril ThT 1% and Tau fibril FP -1%.
Screening O=C(Nc1ccc(Cl)cc1)NC1CCCC1Cc1ccco1 (centres undefined) returned Tau fluor counter inconclusive, HPGD inh -18%, KDM4E inh -9%, ALDH1A1 block 13µM*, Tau fibril ThT -7% and Tau fibril FP inconclusive.
Screening COc1ccc(C(=O)N/N=C/c2cc3ccccc3[nH]c2=S)cc1 returned Tau fluor counter inconclusive, HPGD inh 1.3µM*, KDM4E inh inconclusive, ALDH1A1 block 1.4µM*, Tau fibril ThT 4µM* and Tau fibril FP -7%.
For CCN(CC)Cc1c(C(=O)N2CCc3ccccc3C2)nc2ccc(Cl)cn12 the results were Tau fluor counter 5%, KDM4E inh 0%, ALDH1A1 block 13µM*, Tau fibril ThT 9% and Tau fibril FP 5%.
For N#Cc1ccccc1Cn1c(=O)n(-c2ccc(CC(=O)NCc3ccco3)cc2)c(=O)c2sccc21 the results were Tau fluor counter 1%, HPGD inh -8%, KDM4E inh 0%, ALDH1A1 block 2%, Tau fibril ThT -11% and Tau fibril FP -3%.
`O=C(c1ccco1)N1CCN(C(=O)c2ccc(Cn3cc(Br)cn3)o2)CC1` gave Tau fluor counter -11%, HPGD inh -12%, KDM4E inh -2%, ALDH1A1 block inconclusive, Tau fibril ThT -15% and Tau fibril FP -7%.
For N=C1/C(=C\c2ccc(SCc3ccccc3)o2)C(=O)N=C2SC(CC(=O)N3CCOCC3)=NN12 the results were Tau fluor counter -11%, KDM4E inh inconclusive, Tau fibril ThT 14µM* and Tau fibril FP 7%.
`Cc1ccc2nsnc2c1S(=O)(=O)NC1CC1` gave Tau fluor counter -2%, HPGD inh -12%, KDM4E inh 0%, ALDH1A1 block -3%, Tau fibril ThT -1% and Tau fibril FP 0%.
`CNC(=S)N(CCc1c(C)[nH]c2ccc(C)cc12)Cc1ccc(OC)c(OC)c1` gave Tau fluor counter inconclusive, HPGD inh -5%, KDM4E inh -26%, ALDH1A1 block 4%, Tau fibril ThT inconclusive and Tau fibril FP 21%.
`Cc1ccc(N2C(=O)C(CC(=O)Nc3ccc(F)cc3)N(Cc3ccc4c(c3)OCO4)C2=O)cc1` (centres undefined) gave Tau fluor counter inconclusive, Tau fibril ThT 2% and Tau fibril FP -13%.
For CCCN1C(=O)C(NC(C)=O)c2ccccc21 (centres undefined) the results were Tau fluor counter -4%, HPGD inh -3%, KDM4E inh -2%, ALDH1A1 block 0.13µM*, Tau fibril ThT -6% and Tau fibril FP -4%.
COc1cccc(C2CC(c3ccccc3)Nc3ncnn32)c1 (centres undefined) was read as Tau fluor counter 5%, HPGD inh -17%, KDM4E inh -2%, ALDH1A1 block 7.1µM*, Tau fibril ThT 3% and Tau fibril FP 4%.
O=C(/C=C/c1ccc(OC2CSC2)cc1)c1ccc(Cl)cc1 was read as Tau fluor counter -5%, HPGD inh -14%, KDM4E inh -3%, ALDH1A1 block 0%, Tau fibril ThT inconclusive and Tau fibril FP 0%.
O=C(Oc1ccc(-c2csnn2)cc1)c1cccs1 was read as Tau fluor counter -14%, KDM4E inh -4%, ALDH1A1 block 3%, Tau fibril ThT -18% and Tau fibril FP -6%.
CCCc1cc(=O)oc2cc(C)c3c(-c4ccccc4)coc3c12 was read as Tau fluor counter -10%, Tau fibril ThT inconclusive and Tau fibril FP -2%.
Screening O=C(Nc1nccs1)c1ccc(COc2ccc(Cl)cc2)o1 returned Tau fluor counter -15%, HPGD inh -29%, KDM4E inh 6%, ALDH1A1 block -6%, Tau fibril ThT -6% and Tau fibril FP -16%.
CCN(CC)S(=O)(=O)c1cccc(-c2n[nH]c(=S)n2/N=C/c2ccc(Br)cc2)c1 was read as Tau fluor counter inconclusive, HPGD inh 14µM*, KDM4E inh 4%, ALDH1A1 block -16%, Tau fibril ThT -9% and Tau fibril FP inconclusive.
COC(=O)c1ccccc1NC(=O)CSc1nnc(Cc2ccc(Cl)cc2)o1 was read as Tau fluor counter -7%, HPGD inh 28µM*, KDM4E inh -13%, ALDH1A1 block 20µM*, Tau fibril ThT -6% and Tau fibril FP 0%.
CCCCCn1c(=O)c(C(=O)OCC)c(O)c2ccccc21 was read as Tau fluor counter 1%, HPGD inh -12%, KDM4E inh -3%, ALDH1A1 block inconclusive, Tau fibril ThT -3% and Tau fibril FP -8%.
Screening CCCC/C(O)=N\S(=O)(=O)c1ccc(N=NN(C)C)cc1 returned Tau fluor counter -6%, HPGD inh -12%, KDM4E inh 8.9µM*, ALDH1A1 block 0%, Tau fibril ThT -5% and Tau fibril FP -11%.
Screening Cc1ccc(NC(=O)c2c(C)nn(-c3ccccc3)c2Cl)c(C)c1 returned Tau fluor counter -23%, HPGD inh 14µM*, KDM4E inh 6%, ALDH1A1 block -12%, Tau fibril ThT inconclusive and Tau fibril FP -2%.
`O=C(NCc1ccc2c(c1)OCO2)c1ccc(C2SCC(=O)N2Cc2ccco2)cc1` (centres undefined) gave Tau fluor counter -2%, HPGD inh inconclusive, KDM4E inh -21%, ALDH1A1 block 7.1µM*, Tau fibril ThT -10% and Tau fibril FP 2%.
`NS(=O)(=O)c1ccc(NC(=S)NC(=O)c2ccc(-c3ccccc3)cc2)cc1` gave Tau fluor counter 0%, HPGD inh -29%, KDM4E inh -1%, ALDH1A1 block 2µM*, Tau fibril ThT 5% and Tau fibril FP 2%.
COc1ccc(NC(=O)Nc2sc3nc4n(c(=O)c3c2C)CCC(C)CC4)cc1OC (centres undefined) was read as Tau fluor counter 8.9µM*[quencher], Tau fibril ThT inconclusive and Tau fibril FP inconclusive.

From PubChem
